# LEDGF integ inh = blocks HIV-1 LEDGF/p75-dependent DNA integration; TR-FRET IN-LEDGF/p75 DNA integration, Eu/Cy5; inhibition, % at 3.7 µM; 0.64% of 370,000 active; AID 743269;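 active means inhibition above the screen-wide mean plus 3 SD, cut at about 13% in these data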;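 further: signal is the Cy5 over europium emission ratio at 671 and 618 nm; 0% = plate median of compound wells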
# PLC-gamma1 inh = inhibitors of human phospholipase C gamma1 | P19174 | purified PLC-gamma1, fluorogenic substrate, fluorescence | inhibition, % at 12.2 µM | 0.84% of 370,000 active | AID 720700; in the data active means inhibition above about 9.5%
# Target sequence (P19174 whole entry, looked up): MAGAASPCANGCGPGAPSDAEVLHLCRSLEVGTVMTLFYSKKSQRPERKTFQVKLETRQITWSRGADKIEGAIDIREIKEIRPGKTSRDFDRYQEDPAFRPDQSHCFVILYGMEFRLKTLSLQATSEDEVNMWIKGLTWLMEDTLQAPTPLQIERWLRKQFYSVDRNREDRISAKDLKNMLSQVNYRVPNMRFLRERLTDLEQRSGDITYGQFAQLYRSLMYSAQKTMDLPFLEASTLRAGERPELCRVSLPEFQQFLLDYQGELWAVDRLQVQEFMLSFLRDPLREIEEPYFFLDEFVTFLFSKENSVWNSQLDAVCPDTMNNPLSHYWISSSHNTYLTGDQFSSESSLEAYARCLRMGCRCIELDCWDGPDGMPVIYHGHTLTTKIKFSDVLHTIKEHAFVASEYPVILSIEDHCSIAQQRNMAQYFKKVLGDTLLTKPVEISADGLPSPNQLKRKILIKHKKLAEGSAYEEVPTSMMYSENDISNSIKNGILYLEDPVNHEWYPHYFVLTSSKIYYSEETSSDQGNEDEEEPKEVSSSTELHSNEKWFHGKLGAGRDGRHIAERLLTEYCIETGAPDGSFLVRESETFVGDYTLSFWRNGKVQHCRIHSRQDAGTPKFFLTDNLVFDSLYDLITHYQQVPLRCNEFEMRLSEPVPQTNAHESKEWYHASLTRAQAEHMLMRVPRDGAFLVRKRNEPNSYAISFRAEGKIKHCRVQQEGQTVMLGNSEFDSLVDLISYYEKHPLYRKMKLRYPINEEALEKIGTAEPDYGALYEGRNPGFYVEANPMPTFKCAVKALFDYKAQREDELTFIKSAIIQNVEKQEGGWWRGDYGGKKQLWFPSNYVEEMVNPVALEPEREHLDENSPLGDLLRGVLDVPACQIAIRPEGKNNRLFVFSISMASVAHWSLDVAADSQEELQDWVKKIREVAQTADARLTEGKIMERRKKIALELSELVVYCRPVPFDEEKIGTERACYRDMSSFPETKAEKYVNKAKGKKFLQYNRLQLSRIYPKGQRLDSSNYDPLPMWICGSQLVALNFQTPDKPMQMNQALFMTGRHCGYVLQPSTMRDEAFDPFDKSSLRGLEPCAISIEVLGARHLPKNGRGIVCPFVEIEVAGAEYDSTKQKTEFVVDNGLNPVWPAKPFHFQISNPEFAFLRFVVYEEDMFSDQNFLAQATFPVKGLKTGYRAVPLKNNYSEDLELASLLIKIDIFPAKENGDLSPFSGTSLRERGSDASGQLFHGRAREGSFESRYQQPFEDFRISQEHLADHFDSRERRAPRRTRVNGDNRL
# MBD2 inh = MBD2-methylated oligo binding inhibition; Q9UBB5; TR-FRET, MBD2 binding to methylated oligonucleotide; inhibition, % at 4.4 µM; 0.31% of 370,000 active; AID 686964; in the data active means inhibition above about 13%
# PLC-beta3 inh = blocks human PLC-beta3 enzyme activity; Purified PLC-beta3, fluorogenic substrate, fluorescence; 0.18% of 370,000 active; AID 720704; inhibition, % at 12.2 µM; in the data active means inhibition above about 11%;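 further: 0% = median of compound wells on plate and 100% = full blocker control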
# UHRF1 binding = UHRF1 methyl-DNA binding inhibition; UHRF1 binding to methylated oligo, TR-FRET; 0.75% of 370,000 active; Q96T88; inhibition, % at 4.4 µM; AID 687016; in the data active means inhibition above about 21%;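 further: UHRF1 SRA domain binding a hemimethylated CpG hairpin DNA probe; 0% = median of test compound wells and 100% = reference inhibitor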
# IN multimer up = counter-screen for LEDGF/p75 integration inhibitors: HIV-1 integrase multimerization activators; shares compounds with LEDGF integ inh; TR-FRET HIV-1 integrase multimerization, biochemical; activation, % at 7.7 µM; 17% of 2,000 active; in the data active means activation above about 8.9%
# TR-FRET interf = counter-screen for LEDGF/p75 integration inhibitors: TR-FRET optical interference; shares compounds with LEDGF integ inh; TR-FRET optical interference counterscreen, HIV-1 IN multimerization; inhibition, % at 7.7 µM; 2,000 tested, under 10 active;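 active means inhibition above the mean over all tested compounds plus 3 SD, which no compound reached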;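 further: 0% = integrase with antibodies and DMSO and 100% = antibodies without integrase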
# IN-LEDGF confirm = confirmation of HIV-1 LEDGF/p75-dependent integration inhibitors. shares compounds with LEDGF integ inh. TR-FRET LEDGF/p75-dependent HIV-1 integration, biochemical. inhibition, % at 3.7 µM. 36% of 2,000 active; in the data active means inhibition above about 14%
# * = called active by the depositor; i = inactive; x = no result shown. In the library only some 2.3% were active in any assay of this set; here they are far more common.
SMILES,LEDGF integ inh,PLC-gamma1 inh,MBD2 inh,PLC-beta3 inh,UHRF1 binding,IN multimer up,TR-FRET interf,IN-LEDGF confirm
CCC(C)NC(=O)c1c(N)n(CC2CCCO2)c2nc3ccccc3nc12 (configuration not stated),19*,i,4,i,12,0,1,-1
Cc1cc(/C=C2\C(=O)NC(=O)N(c3ccccc3F)C2=O)c(C)n1-c1cc(C(=O)O)cc(C(=O)O)c1,40*,-1,9,-25,52*,14*,-72,39*
C=C(C)CC1(CC)C(=O)NC(=S)NC1=O,20*,9,-1,8,4,1,-3,-5
c1ccc(Cc2cnc(N3CCNCC3)nc2)cc1,-12,0,0,-3,0,x,x,x
CC1CCCN(C(=O)CCl)C1 (configuration not stated),71*,-2,0,3,-1,0,-1,-4
CC1=NN(c2ccccc2)C(=O)C1/C=C1\C(=O)NC(=O)N(c2cc(C)cc(C)c2)C1=O (configuration not stated),5,-6,-8,-11,-5,x,x,x
Cc1cc(/C=C2/C(=O)NC(=O)N(C)C2=O)c(C)n1-c1ccccc1,-3,-2,-2,-1,-1,x,x,x
C[C@@H]1CNCCN1c1ccc(N2CC[C@H](O)C2)c(C#N)c1,-5,-19,-2,-28,-4,x,x,x
CC(=O)N1Cc2cnnn2-c2ccccc2C1(C)C#N (configuration not stated),-2,-3,0,1,3,x,x,x
Cc1cc(C)cc(N2C(=O)NC(=O)/C(=C\C=C\c3ccco3)C2=O)c1,35*,-20,0,-29,15,-1,3,29*
Cc1cc(/C=C2/C(=O)NC(=O)N(Cc3ccco3)C2=O)c(C)n1-c1ccccc1O,26*,-2,-6,-9,9,1,-3,-3
CC(C)c1ccc(N2C(=O)NC(=O)/C(=C/C=C/c3ccco3)C2=O)cc1,24*,-34,0,-44,2,3,-12,27*
COCCNC(=O)c1c(N)n(Cc2ccco2)c2nc3ccccc3nc12,3,i,-4,i,-13,x,x,x
CC(C)(C)Cc1nnc(NC(=O)COc2ccc(Cl)cc2Cl)o1,-2,-1,6,-2,1,x,x,x
CCc1ccccc1N1C(=O)/C(=C/c2ccc(N3CCN(C)CC3)o2)C(=O)NC1=S,17*,-13,-3,-20,6,2,-8,14*
COc1ccc(Cc2cn(C)c(N)n2)cc1,1,-5,2,-7,-2,x,x,x
CC(C)n1c(=O)c(C=Nc2ccc(S(N)(=O)=O)cc2)c(O)n(Cc2ccco2)c1=O,17*,-22,7,-29,8,0,1,5
O=S(=O)(c1ccc2ccccc2c1)N1Cc2cc(Br)ccc2-n2nncc2C1,-1,-1,2,1,2,x,x,x
C=CCn1c(O)c(C=Nc2ccc(F)cc2)c(=O)[nH]c1=O,-4,-2,-5,-10,-2,x,x,x
O=C1NC(=O)N(Cc2ccc(F)cc2)C(=O)/C1=C\C=C\c1ccco1,30*,-26,-4,-50,5,3,-11,20*
O=[N+]([O-])c1ccc(N2CCOCC2)c2c1no[n+]2[O-],14*,-32,-17,-48,-17,2,-6,12
O=c1[nH]c(=O)n(Cc2ccco2)c(O)c1C=NCc1ccco1,15*,-5,2,-4,6,-2,9,12
S=P(c1ccccc1)(c1ccccc1)c1c[n+](Cc2ccccc2)c2ccccn12,-4,-1,0,-1,0,x,x,x
COC(=O)C1C(c2ccc(I)cc2)CC2CCC1N2C (configuration not stated),1,1,4,3,1,x,x,x
CCc1ccc(N2C(=O)NC(=O)/C(=C\C=C\c3ccco3)C2=O)cc1,35*,-29,1,-51,10,0,-1,40*
O=C(c1ccc(Cl)cc1)C1CCCN(Cc2ccc3c(c2)OCCO3)C1 (configuration not stated),3,3,-4,5,-1,x,x,x
C[C@H]1CN([C@@H](C)CO)C(=O)CCCn2cc(nn2)CO[C@@H]1CN(C)C(=O)Oc1cccc2ccccc12,-2,-3,-4,-1,-2,x,x,x
COCCCn1c(N)c(C(=O)NCc2ccco2)c2nc3ccccc3nc21,33*,-352,13,-483,16,-4,16,52*
CCCCC(=O)N/N=C/c1c(O)n(Cc2ccco2)c(=O)[nH]c1=O,27*,-5,-2,-8,17,0,-2,2
C=CCC1(CC)C(=O)NC(=S)NC1=O,1,0,-4,4,-1,x,x,x

# Screens (PubChem)
